D2 antagonist: D2 dopamine receptor (human) antagonism. HEK293 TREx D2 cells, calcium flux, dopamine EC80. actives 2% (n = 340,000). AID 485344. P14416. inhibition, % at 10 µM; in the data active = inhibition above about 30%; inactive = below that, where a call was filed; note: 0% is about no effect
Target sequence (P14416 whole entry, looked up): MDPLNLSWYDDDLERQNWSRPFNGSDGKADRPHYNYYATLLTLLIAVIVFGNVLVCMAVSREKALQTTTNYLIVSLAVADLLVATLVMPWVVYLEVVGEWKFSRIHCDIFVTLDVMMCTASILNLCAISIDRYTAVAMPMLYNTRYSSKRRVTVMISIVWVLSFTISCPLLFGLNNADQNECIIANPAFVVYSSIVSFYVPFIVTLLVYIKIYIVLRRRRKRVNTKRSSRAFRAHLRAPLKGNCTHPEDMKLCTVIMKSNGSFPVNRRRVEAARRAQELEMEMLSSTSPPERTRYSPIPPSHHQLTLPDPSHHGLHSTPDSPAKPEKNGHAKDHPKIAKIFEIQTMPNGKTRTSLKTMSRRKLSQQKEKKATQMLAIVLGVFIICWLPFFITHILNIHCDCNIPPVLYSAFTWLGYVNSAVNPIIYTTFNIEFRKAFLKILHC
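Antagonism is scored as inhibition of an EC80 dopamine-evoked calcium signal in a force-coupled, tetracycline-inducible HEK293 T-REx D2 line, with compound present 180 s before agonist.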
D2 PAM-1: positive allosteric modulators of human D2 dopamine receptor. P14416. DiscoveRx D2 beta-arrestin cells, luminescence, 90 min; 100% = 57 uM dopamine signal. potentiation, % (no concentration beside the values). actives 0.23% (n = 360,000). AID 624464; in the data active = potentiation above about 50%; inconclusive = mostly about 30% to 49%
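PathHunter beta-arrestin assay in DiscoveRx D2 cells. Compounds were added with an EC20 of dopamine (50 nM final) for 90 min at 37 deg C. Luminescence was read 1 h after detection reagent, with 57 uM dopamine as the EC100 control.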
D2 ag-1: activates the human D2 dopamine receptor | P14416 | DiscoveRx PathHunter D2 beta-arrestin, luminescence, 90 min; 100% = 57 uM dopamine signal | activation, % (test concentration not listed) | actives 0.084% (n = 360,000); in the data active = activation above about 40%; inconclusive = between about 15% and that limit
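Agonist mode: compounds alone added to overnight-plated D2 PathHunter cells for 90 min at 37 C, with 57 uM final dopamine (EC100) defining full response. Beta-arrestin recruitment detected by chemiluminescent reagent, read after 1 h at ambient temperature.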
D2 PAM-2: positively modulates the human D2 dopamine receptor allosterically. potentiation, % at 10 µM. HEK293 T-REx D2, calcium flux, EC20 dopamine potentiation. AID 485347. P14416. actives 0.34% (n = 340,000);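 active = potentiation over 3 SD above the plate norm, cut at about 30% in these data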; note: 0% is about no effect
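Tetracycline-induced Hek293 Trex D2 cells, force-coupled to calcium, loaded with no-wash calcium dye. Compound added with 180 s kinetic read for agonism, then EC20 dopamine and a further 180 s read for potentiation.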
D2 ag-2: agonists of human D2 dopamine receptor; actives 0.53% (n = 340,000); activation, % at 2 µM; AID 485358; HEK293 T-REx D2 cells, calcium flux agonist mode;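 active = activation over 3 SD above normal in the single-dose calcium agonist read, cut at about 30% in these data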; note: 0% is about no effect
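Tetracycline-induced HEK293 T-REx cells with force-coupled D2 receptor, plated overnight at 30 C, loaded with no-wash calcium dye. After a 10 s baseline, compound was pin-added and calcium flux read kinetically for 180 s; calcium rises flagged agonists.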
Starred values were filed as active, the others as inactive; ? = inconclusive; . = no result given. Rows were chosen to be rich in hits. Some 2.4% of all compounds tested hit in one or more screens of this group.

SMILES	D2 antagonist	D2 PAM-1	D2 ag-1	D2 PAM-2	D2 ag-2
Cc1cccc(Cn2c(=O)n(Cc3ccccc3)c(=O)c3sc4ccccc4c32)c1	.	.	.	14.9	-0.3
CCc1cccc(NC(=O)Cn2c(=O)ccc3cc(S(=O)(=O)N4CCC(C)CC4)ccc32)c1	.	.	.	-12.7	.
COc1ccc(C2C(C#N)=C(C)NC3=C2S(=O)(=O)c2ccccc23)cc1 (stereo not drawn)	-23.7	-16.4	-4.1	31.6*	-0.3
Nc1cc(N)nc(SCc2ccccc2)n1	-13.8	-0.5	-0.3	-11.2	-0.1
Nc1nnc(SCC(=O)NNC(=O)c2ccccc2)s1	37.2*	-8.8	-4.8	-7.2	-0.1
CC(=O)Nc1sc2c(c1-c1nc3ccccc3s1)CCN(C(C)C)C2	-6.7	-18.4	-6.4	-2.3	47.5*
CCc1cccc(CC)c1-n1c(-c2cccnc2)n[nH]c1=S	66.4*	-7.9	-0.2	-8.6	0.0
CCCCC1(C)OC(=O)C(=Cc2ccc(-c3ccc(Cl)c(C(=O)O)c3)o2)C(=O)O1 (stereo not drawn)	41.9*	7.5	-0.3	-3.3	-1.9
COc1ccccc1NC(=O)Cn1c(O)c(N=NC(=O)c2ccccc2O)c2ccccc21	55.1*	9.1	?	-4.3	3.5
COc1ccc(-[n+]2c(C)cc(/C=C3\Sc4ccccc4N3C)cc2C)cc1	47.7*	-7.7	-4.6	3.0	54.9*
CCN(CC)c1ccc2cc(C(N)=O)c(=O)oc2c1	11.4	5.6	-10.8	7.9	-4.6
COCCCNC(=O)c1cc2c(=O)n3cccc(C)c3nc2n(C(C)C)c1=N	34.5*	22.1	-1.6	6.1	1.1
Cc1ccc(N=C(NOC(=O)c2ccccc2)c2nonc2N)c(C)c1	-19.2	95.3*	10.5	-1.5	0.1
COc1ccc(OC)c(NC(=O)CCN2CCN(C)CC2)c1	3.9	-0.2	4.4	-2.6	0.8
CCOc1ccc(NC(=S)N2CCN(S(=O)(=O)c3ccccc3)CC2)cc1	16.3	4.3	-2.1	-9.5	39.4*
COc1ccc(C)cc1NC(=O)c1cc2c(=O)n3ccccc3nc2n1C	12.7	1.7	0.1	11.0	0.6
O=C(NCc1ccccc1Cl)c1cnc2sc(N3CCCCC3)nn2c1=O	.	.	.	.	-0.4
CCN(CC)C(=O)Cn1c(=O)n(CC2CCC(C(=O)NC)CC2)c(=O)c2sccc21 (stereo not drawn)	.	.	.	-14.5	-0.6
Cc1ccc(NC(=O)CCN2C(=O)NC3(CCCC3)C2=O)c(C)c1	50.6*	-7.3	-4.6	-20.1	17.9
CCOC(=O)Cc1nnc(NC(=O)CSc2nc3ccccc3[nH]2)s1	-6.0	4.0	2.5	3.8	-1.8
COc1ccccc1N1CCN(C2CCCC(C)C2)CC1 (stereo not drawn)	33.9*	-22.8	-1.8	-22.4	0.5
Cc1ccc(S(=O)(=O)NCC(=O)OC(C)C(=O)c2ccccc2)cc1 (stereo not drawn)	30.9*	-16.6	-5.5	-2.0	-0.4
O=Cc1cc(CCC(=O)O)ccc1O	-9.6	0.4	-1.9	-8.8	-4.0
COc1ccc(S(=O)(=O)N2CCC3(CC2)CC(=O)c2ccccc2O3)cc1OC	45.2*	-4.0	8.8	-11.3	0.4
CC(=O)CC1(O)C(=O)N(Cc2ccccc2)c2ccccc21 (stereo not drawn)	61.4*	7.2	-0.3	-24.8	0.2
SMILES	D2 antagonist	D2 PAM-1	D2 ag-1	D2 PAM-2	D2 ag-2
CCc1ccc(CNC(=O)CCCN2C(=O)CCn3nc(-c4cccn4C)cc32)cc1	.	.	.	.	-1.5
CC(=O)C1=NOC(CNC(=O)c2c(-c3ccccc3Cl)noc2C)C1 (stereo not drawn)	-6.3	-2.1	6.7	31.7*	0.1
CCN(CC)c1ccc(NC(=O)Cn2nc(C)n3cccc3c2=O)c(C)c1	.	.	.	-8.3	-0.7
CC(C)NCCOCCOc1ccc(Cl)cc1Br	66.9*	-36.1	-3.1	-28.8	0.1
Cc1cc(O)c2c(c1)C(=O)[C@@]13Oc4c5c(c(O)c6c(O)cc(C)cc46)C(=O)C[C@H](O)[C@H]5[C@@H]1[C@@H](O)CC(=O)C3=C2O	.	66.3*	10.6	.	.
Cc1c(C(=O)NC2CCN(Cc3ccccc3)C2)oc2ccc(Br)cc12 (stereo not drawn)	37.7*	-20.0	2.4	-24.7	-0.9
COc1ccccc1N1CCN(C2CCN(C(=O)c3cccc(F)c3)CC2)CC1	-15.9	-26.0	-1.1	-5.8	-0.3
Cc1cccn2c(=O)cc(COc3ccc(NC(=O)C(C)C)cc3)nc12	.	.	.	-4.9	0.6
CC(=O)N(C(C)=O)c1nc2nc(C)cc(C)n2n1	102.1*	-1.3	-3.5	10.2	-1.3
COc1ccc(-n2ncc3c2CC(C)(C)CC3NC(=O)c2oc(C)cc2C)cc1 (stereo not drawn)	-11.0	1.4	-5.6	36.5*	-0.4
COc1ccccc1N1CCN(Cc2cc3c(cc2[N+](=O)[O-])OCO3)CC1	51.6*	-3.4	-6.0	-17.3	-0.5
CN(c1ccccc1)S(=O)(=O)c1ccc(C(=O)NCc2ccccc2CN2CCCC2)cc1	0.3	-37.2	-1.7	-20.0	0.5
Cc1ccc(NC(=O)CSc2nc(-c3ccco3)nc3cc(=O)[nH]n23)cc1	.	.	.	-6.9	0.0
O=C(O)CCCC(=O)Nc1nc(-c2ccccc2)cs1	-3.8	-2.5	-3.2	-8.7	-1.0
CC1=C(C(=O)OCCOc2ccccc2)C(c2coc3ccccc3c2=O)C2=C(CCCC2=O)N1 (stereo not drawn)	-21.4	-3.3	-0.8	43.0*	0.6
COC(=O)C1C(=O)NC(SC)=C(C#N)C1c1ccccc1 (stereo not drawn)	2.1	0.2	-1.4	34.3*	-0.4
O=C(CCSc1ccc(Cl)cc1)NCc1ccncc1	-2.6	-10.3	-0.8	-1.7	0.7
CC1Cc2cc(/C(O)=C3/C(=O)C(=O)N(CCCn4ccnc4)C3c3ccc(F)cc3)ccc2O1 (stereo not drawn)	44.2*	-3.2	-1.2	-1.6	0.7
N/C(=N\OC(=O)c1ccc(Cl)cc1Cl)c1ccccc1	14.6	?	?	-1.2	-0.6
O=[N+]([O-])c1cc([N+](=O)[O-])c(Oc2cc(F)ccc2F)cc1NN1CCCCC1	-2.8	-1.2	-2.2	-8.8	-0.9
COC(=O)CN1C(=O)N/C(=C/c2cc3c(cc2OC)OCO3)C1=O	29.2	15.1	-4.8	35.2*	-0.3
Cc1ccc(NC(=O)C2CCC(N3C(=O)C4CCCCC4C3=O)CC2)cc1 (stereo not drawn)	42.8*	-6.3	-3.7	-11.4	0.5
Cc1nc(SCC(=O)Nc2ccccc2Cl)oc1C	31.2*	4.5	-1.1	0.0	0.0
CCC(=O)N1CCc2cc(S(=O)(=O)NCCC(=O)N3CCN(c4ccccn4)CC3)ccc21	14.6	3.3	1.0	39.0*	-0.8
OC(COc1ccc(Cl)cc1)CN1CCC(Cc2ccccc2)CC1 (stereo not drawn)	22.1	-29.7	1.2	-27.0	1.1
NC(=O)c1c(NC(=O)C2COc3ccccc3O2)sc2c1CCN(Cc1ccccc1)C2 (stereo not drawn)	-1.6	-22.8	-15.2	-3.3	41.7*
CC(C)CCNc1nc(N)c([N+](=O)[O-])c(NCC2CCCO2)n1 (stereo not drawn)	24.2	-30.9	2.3	2.0	32.5*
CCC(=O)N1CCc2cc(S(=O)(=O)CCC(=O)NCCC3=CCCCC3)ccc21	.	-16.8	0.5	.	.
Cc1cc(NC(=O)CCC(=O)N(Cc2ccco2)C2(C(=O)NC3CCCC3)CCCCC2)no1	5.0	-9.6	-9.0	1.1	0.1

Bioassay records as filed in PubChem BioAssay.
